In PubChem BioAssay (Tox21) one finds Potency and outcome data, which are given here for 13 compounds.

The target of experiment [1] is Aryl hydrocarbon receptor (Homo sapiens) (UniProt P35869). Nature of the experiment: qHTS assay to identify small molecule that activate the aryl hydrocarbon receptor (AhR) signaling pathway (AID 743085). Further: nearly all actives have a fitted effect of over 15% in size. Further: potency means the concentration at half of the fitted maximal effect.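 On activation: HG2L7.5c1 human HepG2 liver cells with stably integrated DRE-driven firefly reporter; series mostly up to about 70 µM.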 Put shortly: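 Stably transfected human liver carcinoma cells (HG2L7.5c1; 20 DRE-firefly luciferase) were incubated 5 h, dosed, and kept 24 h at 37C. Agonism was scored from increased luciferase luminescence.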
Sequence of Aryl hydrocarbon receptor (Homo sapiens) (P35869 whole entry, looked up): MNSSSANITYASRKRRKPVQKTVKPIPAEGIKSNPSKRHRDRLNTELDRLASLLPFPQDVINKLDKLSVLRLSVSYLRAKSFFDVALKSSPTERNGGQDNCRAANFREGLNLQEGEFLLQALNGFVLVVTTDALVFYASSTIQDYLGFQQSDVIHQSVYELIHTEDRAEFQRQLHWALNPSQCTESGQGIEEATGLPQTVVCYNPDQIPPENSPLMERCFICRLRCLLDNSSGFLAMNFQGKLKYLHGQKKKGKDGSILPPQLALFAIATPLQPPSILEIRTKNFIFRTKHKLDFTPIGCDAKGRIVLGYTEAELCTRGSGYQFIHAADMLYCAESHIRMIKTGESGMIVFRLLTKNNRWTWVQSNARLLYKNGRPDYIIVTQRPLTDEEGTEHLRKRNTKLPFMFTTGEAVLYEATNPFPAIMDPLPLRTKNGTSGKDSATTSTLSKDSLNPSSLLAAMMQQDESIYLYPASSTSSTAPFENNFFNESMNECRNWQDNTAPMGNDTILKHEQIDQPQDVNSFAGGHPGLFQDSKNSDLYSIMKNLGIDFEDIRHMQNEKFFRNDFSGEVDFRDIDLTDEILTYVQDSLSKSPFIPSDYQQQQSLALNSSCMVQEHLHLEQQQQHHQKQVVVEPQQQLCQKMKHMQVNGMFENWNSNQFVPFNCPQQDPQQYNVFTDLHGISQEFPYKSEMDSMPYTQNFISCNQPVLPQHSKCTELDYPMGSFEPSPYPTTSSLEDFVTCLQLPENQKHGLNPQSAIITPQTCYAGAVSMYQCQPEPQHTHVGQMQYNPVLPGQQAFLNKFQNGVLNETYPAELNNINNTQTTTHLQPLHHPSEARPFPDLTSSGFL
Background: qHTS replaces the single test concentration by a dilution series.

Experiment [2] in a line: qHTS assay to identify small molecule that activate the aryl hydrocarbon receptor (AhR) signaling pathway - cell viability counter screen (AID 743086).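 Further: HepG2 liver cells carrying the AhR DRE luciferase reporter; series mostly up to about 70 µM; nearly all actives have a fitted effect of over 45% in size.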 The method, boiled down:
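HepG2-AhR-luc (HG2L7.5c1) cells, 4000/well, treated 24 h at 37 C with compound; viability measured as CellTiter-Fluor fluorescence after 30 min in the same wells as the luciferase read.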

The target of experiment [3] is Peroxisome proliferator-activated receptor gamma (Homo sapiens) (UniProt P37231). Nature of the experiment: qHTS assay to identify small molecule agonists of the peroxisome proliferator-activated receptor gamma (PPARg) signaling pathway (AID 743094; active means well fitted activation curve with a large enough effect in the signal ratio in the repeat runs, not every such curve was filed as active; the % refers to the signal ratio). The method, boiled down:
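Cells from the PPARg UAS-bla HEK293H line are plated and incubated 5 h at 37C. Compounds in DMSO are pinned in and left 17 h at 37C. LiveBLAzer B/G substrate is then added for 1 h at room temperature before fluorescence is measured.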

Experiment [4] can be described thus: qHTS assay to identify small molecule antagonists of the peroxisome proliferator-activated receptor gamma (PPARg) signaling pathway - cell viability counter screen (AID 743194). Further: nearly all actives have a fitted effect of over 55% in size. The conditions noted are these: Potency: co-treated with 50 nM rosiglitazone. Put shortly: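 Cytotoxicity counter screen in PPARg-bla HEK293H cells, same wells as reporter assay. Compounds plus 50 nM rosiglitazone (final) for 17 h at 37 C, then viability read by CellTiter-Glo luminescence.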

Experiment [5] is described as follows: qHTS assay for small molecule agonists of the antioxidant response element (ARE) signaling pathway (AID 743202; active means well fitted activation curve with a large enough effect in the signal ratio in the repeat runs, not every such curve was filed as active; the % refers to the signal ratio; further: potency means the concentration at half of the fitted maximal effect). Put shortly:
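HepG2 ARE-bla reporter line, 2,000 cells/well; 5 h preincubation 37 C/5% CO2; compound (DMSO) 16 h 37 C; B/G FRET substrate 2 h RT; fluorescence intensity.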

Experiment [6] in a line: qHTS assay for small molecule agonists of the antioxidant response element (ARE) signaling pathway - cell viability counter screen (AID 743203; calls by dose curve; further: nearly all actives have a fitted effect of over 55% in size). The method, boiled down:
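Cytotoxicity was tested in parallel with the ARE reporter screen. ARE-bla HepG2 cells were exposed to compounds for 16 hrs, and viability was taken from CellTiter-Glo luminescence.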

Experiment [7] is described as follows: qHTS assay for small molecule activators of the heat shock response signaling pathway - cell viability counter screen (AID 743209). Further: nearly all actives have a fitted effect of over 50% in size. The method, boiled down: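 Cytotoxicity counter screen run in parallel with the HSE beta-lactamase reporter, using the same wells. HeLa HSE-bla cells received compound for 5 h at 37 C; ATP-based CellTiter-Glo luminescence was measured after 30 min at room temperature.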

A short description of experiment [8]: qHTS assay for small molecule activators of the heat shock response signaling pathway (AID 743210; active means well fitted activation curve with a large enough effect in the signal ratio in the repeat runs, with a control signal flat, not every such curve was filed as active; the % refers to the signal ratio; further: series mostly up to about 63 µM). The method, boiled down: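 Beta-lactamase reporter read-out: FRET substrate fluorescence after 2.5 h at RT, following 5 h compound treatment at 37 C of HeLa cells carrying HSE-driven bla reporter; quantitative HTS format.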
Experiment [9] is described as follows: qHTS assay to identify small molecule agonists of the peroxisome proliferator-activated receptor delta (PPARd) signaling pathway - cell viability counter screen (AID 743211). Further: nearly all actives have a fitted effect of over 55% in size. Put shortly:
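In the same wells used for beta-lactamase reporter measurement, cytotoxicity is scored by CellTiter-Glo. HEK293H PPARd-bla cells receive compound for 17 h at 37C following a 5 h settling period.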

Experiment [10] is described as follows: qHTS assay to identify small molecule antagonists of the peroxisome proliferator-activated receptor delta (PPARd) signaling pathway - cell viability counter screen (AID 743213). Further: nearly all actives have a fitted effect of over 50% in size. The method, boiled down: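 In this counter screen, HEK293H cells carrying a UAS-beta-lactamase reporter are co-treated with test compounds and 300 nM L165041 (final) for 17 h at 37 C; cell viability is quantified by CellTiter-Glo luminescence.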

A short description of experiment [11]: qHTS assay to identify small molecule agonists of the farnesoid-X-receptor (FXR) signaling pathway - cell viability counter screen (AID 743218). Further: nearly all actives have a fitted effect of over 45% in size. Put shortly: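 Cells were seeded, left 5 h at 37 C and 5% CO2, then dosed with compound in DMSO for 16 h. After the beta-lactamase FRET read, CellTiter-Glo was added and luminescence measured 30 min later.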
Experiment [12] can be described thus: qHTS assay to identify small molecule antagonists of the farnesoid-X-receptor (FXR) signaling pathway - cell viability counter screen (AID 743221; active means well fitted cell-killing curve with a large enough effect in the repeat runs, not every such curve was filed as active; further: nearly all actives have a fitted effect of over 50% in size). The method, boiled down: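 Here viability was scored by luminescence after CellTiter-Glo addition to wells already read for beta-lactamase. Prior treatment: compound plus CDCA (50 uM final), 16 h, 37 C, HEK 293T FXR-bla cells.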

The target of experiment [13] is Vitamin D3 receptor (Homo sapiens) (UniProt P11473). Nature of the experiment: qHTS assay to identify small molecule agonists of the vitamin D receptor (VDR) signaling pathway (AID 743222; calls by dose curve). Put shortly:
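Cells carrying a VDR-driven beta-lactamase reporter are seeded at 2,000 per well and rested 4 h. Compounds in DMSO are added for 16 h at 37C, and FRET substrate fluorescence is measured after 2 h at room temperature.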

Experiment [14] shares this target. Nature of the experiment: qHTS assay to identify small molecule antagonists of the vitamin D receptor (VDR) signaling pathway (AID 743223; active means well fitted inhibition curve with a large enough effect in the signal ratio in the repeat runs, not every such curve was filed as active; the % refers to the signal ratio). The method, boiled down:
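Inhibition of agonist-driven VDR signalling is scored in VDR-bla cells: 3 nM final 1alpha,25-dihydroxyvitamin D3 plus compound, 16 h at 37C, then beta-lactamase detection by FRET substrate fluorescence after 2 h.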

Experiment [15] is described as follows: qHTS assay to identify small molecule agonists of the vitamin D receptor (VDR) signaling pathway - cell viability counter screen (AID 743224). Further: series mostly up to about 63 µM; nearly all actives have a fitted effect of over 50% in size. Put shortly: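 Cells: VDR-bla, 2,000/well, settled 4 h. Treatment: compounds in DMSO, 16 h, 37C/5% CO2. Readout: CellTiter-Glo luminescence after 30 min RT.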
The target in experiment [16] is Peroxisome proliferator-activated receptor delta (Homo sapiens) (UniProt Q03181). Nature of the experiment: qHTS assay to identify small molecule agonists of the peroxisome proliferator-activated receptor delta (PPARd) signaling pathway (AID 743212; calls by dose curve). The method, boiled down: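 Read-out: beta-lactamase FRET fluorescence after 2 h room-temperature incubation with LiveBLAzer B/G substrate. Cells were HEK293H carrying a UAS-bla reporter for PPARd, treated at 37 C with DMSO-dissolved compounds.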
Sequence of Peroxisome proliferator-activated receptor delta (Homo sapiens) (Q03181 whole entry, looked up): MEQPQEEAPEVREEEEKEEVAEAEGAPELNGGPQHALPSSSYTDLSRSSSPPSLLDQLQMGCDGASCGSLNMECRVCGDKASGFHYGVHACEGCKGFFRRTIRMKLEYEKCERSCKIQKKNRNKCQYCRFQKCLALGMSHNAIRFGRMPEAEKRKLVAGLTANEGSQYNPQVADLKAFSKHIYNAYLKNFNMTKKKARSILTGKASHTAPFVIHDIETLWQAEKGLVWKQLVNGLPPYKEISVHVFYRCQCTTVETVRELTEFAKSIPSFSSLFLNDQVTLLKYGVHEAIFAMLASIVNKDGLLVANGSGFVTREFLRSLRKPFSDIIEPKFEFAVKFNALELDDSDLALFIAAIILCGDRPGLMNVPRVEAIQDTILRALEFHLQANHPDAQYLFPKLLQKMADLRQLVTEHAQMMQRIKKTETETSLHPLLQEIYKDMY

The target is the same in experiment [17]. In words: qHTS assay to identify small molecule antagonists of the peroxisome proliferator-activated receptor delta (PPARd) signaling pathway (AID 743215; active means well fitted inhibition curve with a large enough effect in the signal ratio in the repeat runs, not every such curve was filed as active; the % refers to the signal ratio;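 further: cells stimulated with agonist L165041 at 300 nM final during compound exposure; series mostly up to about 62 µM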). Put shortly: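 Cells: HEK293H with a UAS-driven beta-lactamase reporter responsive to PPARd. Compounds were co-added with L165041 (300 nM, final) and incubated 17 h at 37 C before a 2 h room-temperature FRET substrate step and fluorescence reading.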

The target in experiment [18] is Bile acid receptor (Homo sapiens) (UniProt Q96RI1). Nature of the experiment: qHTS assay to identify small molecule antagonists of the farnesoid-X-receptor (FXR) signaling pathway (AID 743217; active means well fitted inhibition curve with a large enough effect in the signal ratio in the repeat runs, not every such curve was filed as active; the % refers to the signal ratio). Put shortly:
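Cells carrying a UAS-driven beta-lactamase reporter (GeneBLAzer FXR-UAS-bla HEK 293T) were plated and rested 5 h at 37 °C. Compounds in DMSO were added alongside chenodeoxycholic acid agonist at 50 uM final and left 16 h at 37 °C before FRET substrate readout.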

Experiment [19] has the same target. Nature of the experiment: qHTS assay to identify small molecule agonists of the farnesoid-X-receptor (FXR) signaling pathway (AID 743220; active means well fitted activation curve with a large enough effect in the signal ratio in the repeat runs, not every such curve was filed as active; the % refers to the signal ratio). The method, boiled down:
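FXR-UAS-bla HEK 293T cells carrying a UAS-driven beta-lactamase reporter were plated for 5 h at 37C/5% CO2, then exposed to DMSO-dissolved Tox21 10K compounds for 16 h at 37C. A LiveBLAzer B/G FRET substrate was loaded for 2 h at room temperature before fluorescence reading.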

Records with an inconclusive call do not appear. Calls of active or inactive are those of the source. Unless noted, the call rests on the fitted dose curve; in most records, active means well fitted curve in the direction sought with a large enough effect in the repeat runs; inconclusive means weak or mixed curves; inactive means no such curve, though single readings can be large; an effect the other way counts as inactive or inconclusive.

Sequence of Peroxisome proliferator-activated receptor gamma (Homo sapiens) (P37231 whole entry, looked up): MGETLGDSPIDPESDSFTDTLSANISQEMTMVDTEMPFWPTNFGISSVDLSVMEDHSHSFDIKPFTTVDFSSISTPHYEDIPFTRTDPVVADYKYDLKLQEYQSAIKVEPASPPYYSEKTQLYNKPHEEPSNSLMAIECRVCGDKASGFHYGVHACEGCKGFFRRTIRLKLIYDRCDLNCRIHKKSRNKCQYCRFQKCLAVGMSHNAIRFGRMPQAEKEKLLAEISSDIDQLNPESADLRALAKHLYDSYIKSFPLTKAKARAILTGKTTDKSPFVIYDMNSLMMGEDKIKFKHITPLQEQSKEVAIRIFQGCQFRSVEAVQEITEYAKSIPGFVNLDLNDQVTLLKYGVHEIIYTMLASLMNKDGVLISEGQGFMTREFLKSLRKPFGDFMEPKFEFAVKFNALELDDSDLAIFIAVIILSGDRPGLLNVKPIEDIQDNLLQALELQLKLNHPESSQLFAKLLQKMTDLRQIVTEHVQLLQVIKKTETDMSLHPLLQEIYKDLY
Sequence of Bile acid receptor (Homo sapiens) (Q96RI1 whole entry, looked up): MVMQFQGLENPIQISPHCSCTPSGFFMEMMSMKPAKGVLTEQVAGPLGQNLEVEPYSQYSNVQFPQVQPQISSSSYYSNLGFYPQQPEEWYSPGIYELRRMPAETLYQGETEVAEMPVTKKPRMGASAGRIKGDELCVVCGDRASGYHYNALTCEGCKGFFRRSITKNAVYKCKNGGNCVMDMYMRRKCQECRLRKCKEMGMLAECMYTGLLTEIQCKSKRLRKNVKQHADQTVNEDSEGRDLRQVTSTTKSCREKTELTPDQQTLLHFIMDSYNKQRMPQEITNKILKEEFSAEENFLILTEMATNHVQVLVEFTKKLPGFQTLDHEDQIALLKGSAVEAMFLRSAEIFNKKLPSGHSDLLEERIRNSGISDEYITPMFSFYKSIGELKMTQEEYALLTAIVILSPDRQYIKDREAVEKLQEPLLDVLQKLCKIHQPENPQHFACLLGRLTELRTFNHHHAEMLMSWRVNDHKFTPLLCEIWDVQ
Sequence of Vitamin D3 receptor (Homo sapiens) (P11473 whole entry, looked up): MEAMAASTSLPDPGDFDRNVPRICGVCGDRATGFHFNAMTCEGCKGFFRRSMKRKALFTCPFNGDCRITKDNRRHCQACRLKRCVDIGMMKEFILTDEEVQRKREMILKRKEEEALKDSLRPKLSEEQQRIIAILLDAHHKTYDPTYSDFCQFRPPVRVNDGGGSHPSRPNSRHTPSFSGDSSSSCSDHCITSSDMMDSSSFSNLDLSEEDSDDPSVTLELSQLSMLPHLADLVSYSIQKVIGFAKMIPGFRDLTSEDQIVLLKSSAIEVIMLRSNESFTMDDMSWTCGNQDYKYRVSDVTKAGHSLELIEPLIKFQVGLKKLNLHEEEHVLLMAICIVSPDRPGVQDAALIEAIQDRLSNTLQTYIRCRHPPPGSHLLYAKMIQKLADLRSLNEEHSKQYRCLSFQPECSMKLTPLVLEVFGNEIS

Consider `CC(C)(C1CCC(O)CC1)C1CCC(O)CC1` (stereo unspecified), for which the Potency result in [1], in experiment [2], in experiment [4], in experiment [5], in experiment [6] and in experiment [7] was “inactive” throughout. Also, the Potency result in experiment [8], in experiment [9], in experiment [10], in experiment [11], in [12] and in experiment [15] was “inactive” throughout. For the same compound, the compound was called inactive in experiment [3], in [13] and in experiment [14].

For the compound `Cc1ccc(Cl)c(O)c1`, the Potency result in [1], in experiment [2], in experiment [4], in experiment [5], in [6] and in experiment [7] was “inactive” in each case. Besides, the Potency entry in experiment [8], in experiment [9], in experiment [17], in experiment [11], in [12] and in [15] was “inactive” each time. In addition, the compound was called inactive in experiment [3], in experiment [16], in experiment [18], in experiment [19] and in [13].

In the case of `CNC(=O)Oc1ccccc1C(C)C`, the Potency result in experiment [1], in experiment [2], in experiment [4], in experiment [5], in experiment [6] and in experiment [7] was “inactive” in each case. Also, the Potency result in [8], in experiment [9], in [10], in experiment [11] and in experiment [12] was “inactive” throughout. The outcome in [3] and in experiment [13] was inactive.

On to `O=c1[nH]c2ccccc2o1`, for which the Potency entry in experiment [1], in experiment [2], in experiment [4], in [5], in [6] and in [7] was “inactive” throughout. The Potency result in experiment [8], in experiment [9], in [10], in experiment [11], in experiment [12] and in experiment [15] was “inactive” throughout. Also, the call in experiment [3], in experiment [16] and in [13] was inactive.

`CCN[C@@H](C)Cc1cccc(C(F)(F)F)c1`: the Potency result in [1], in experiment [2], in [4], in experiment [5], in experiment [6] and in [8] was “inactive” in each case. In addition, the Potency result in experiment [9], in experiment [10], in experiment [17], in experiment [11], in experiment [12] and in experiment [15] was “inactive” in each case. The result in experiment [3], in [16], in [18] and in experiment [19] was inactive.

For the compound `CC(=NC#N)N(C)Cc1ccc(Cl)nc1`, the Potency entry in experiment [1], in experiment [2], in experiment [4], in experiment [5], in [6] and in [7] was “inactive” throughout. The Potency entry in [8], in experiment [9], in [10], in [11], in [12] and in experiment [15] was “inactive” each time. Also, the compound was classed as inactive in [3], in [16], in [13] and in [14].

As to `CN(C)C(=O)Oc1cc(OC(=O)N(C)C)cc(C(O)CNC(C)(C)C)c1` (stereo unspecified), the Potency result in experiment [1], in experiment [2], in [4], in [5], in experiment [6] and in experiment [7] was “inactive” each time. Besides, the Potency entry in experiment [9], in [10], in experiment [17], in experiment [11] and in experiment [12] was “inactive” throughout. In addition, the compound was classed as inactive in [3], in [16], in [18], in experiment [19], in experiment [13] and in experiment [14].

Take `ClCOCCl`: the Potency result in experiment [1], in experiment [2], in experiment [4], in experiment [5], in experiment [6] and in experiment [8] was “inactive” each time. In addition, the Potency result in [9], in experiment [10], in experiment [17], in experiment [11] and in experiment [15] was “inactive” in each case. The compound was classed as inactive in experiment [3], in [16], in experiment [18], in experiment [19] and in experiment [13].

As to `C=C1C[C@@H]2[C@H](CC[C@]3(C)C(=O)CC[C@@H]23)[C@@]2(C)C=CC(=O)C=C12`, the Potency entry in experiment [1], in experiment [2], in experiment [4], in experiment [6], in [7] and in experiment [8] was “inactive” throughout. Moreover, the Potency entry in experiment [9], in experiment [10], in experiment [11] and in experiment [12] was “inactive” each time. Also, the compound was called inactive in [3], in [18] and in experiment [13]. In addition, in [5], the Potency was 2.66 µM (active).

For `CCCN1CCC[C@@H]2Cc3[nH]ncc3C[C@H]21`, the Potency in experiment [1] is 9.44 µM (active). Moreover, the Potency result in [2], in [4], in [5], in experiment [6], in experiment [8] and in experiment [9] was “inactive” each time. Moreover, the Potency entry in experiment [11], in experiment [12] and in experiment [15] was “inactive” each time. Also, the call in [3], in experiment [18] and in experiment [19] was inactive.

As for `CCNc1nc(Cl)nc(NC(C)(C)C)n1`, the Potency result in experiment [1], in [2], in experiment [4], in experiment [5], in experiment [6] and in [7] was “inactive” in each case. Moreover, the Potency entry in experiment [8], in [9], in [10], in experiment [11], in experiment [12] and in [15] was “inactive” each time. Also, the compound was classed as inactive in experiment [3], in [16], in experiment [18], in experiment [19], in experiment [13] and in experiment [14].

Regarding `O=C(O)CBr`, the Potency entry in experiment [1], in [2], in [4], in experiment [5], in [6] and in [7] was “inactive” throughout. Besides, the Potency entry in [8], in experiment [9], in experiment [10], in experiment [11] and in experiment [12] was “inactive” each time. The compound was called inactive in experiment [3], in experiment [16], in experiment [13] and in [14].

In the case of `Clc1ccc(C(Cl)(Cl)Cl)cn1`, the Potency in experiment [1] is 48.6 µM (active). Also, the Potency result in experiment [2], in [4], in experiment [5], in experiment [8], in experiment [9] and in experiment [10] was “inactive” throughout. Further, the Potency entry in experiment [17], in experiment [11], in [12] and in experiment [15] was “inactive” throughout. Further, the compound was called inactive in experiment [3], in [16], in experiment [18], in [19] and in experiment [13].
